# Measured values as given in publication PMC7862700, “An all-to-all approach to the identification of sequence-specific readers for epigenetic DNA modifications on cytosine”.
# What was measured:
# Assay in all cases: DAPPL (digital affinity profiling via proximity ligation, sequencing); 10 mM Tris-HCl pH 7.5, 50 mM NaCl, 1 mM DTT, 4% glycerol, room temperature, 30 min; GST-TFs on glutathione beads, 16-mer random dsDNA library, 0.1% formaldehyde crosslink after washing; high values mean tight binding
# [1] = biological target: T1, FEV (Homo sapiens, UniProt Q99581 1-238); conditions: protein: recombinant; tags: N-terminal GST; dsDNA, one strand shown
# T1 sequence: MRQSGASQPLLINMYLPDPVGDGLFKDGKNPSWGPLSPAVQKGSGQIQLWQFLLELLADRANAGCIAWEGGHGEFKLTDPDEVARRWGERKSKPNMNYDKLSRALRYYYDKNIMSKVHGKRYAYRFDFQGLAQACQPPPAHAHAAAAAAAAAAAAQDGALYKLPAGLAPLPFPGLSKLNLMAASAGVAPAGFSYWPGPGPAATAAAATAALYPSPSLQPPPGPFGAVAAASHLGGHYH
# How it was run: (§1)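 Binding signal is given per hexamer as its read frequency for a factor divided by its frequency in the tag-only sample. GST-fused human transcription factors were expressed in yeast, captured on glutathione beads, barcoded with DNA and pooled with that sample, then incubated with 200 nmole of a 16-mer random double-stranded DNA library in Tris/NaCl/DTT/glycerol buffer for 30 min at room temperature. The pools were then washed, crosslinked, proximity-ligated, amplified by PCR and sequenced on an Illumina NextSeq500.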
# [2] = biological target: ETV5 (Homo sapiens, UniProt P41161 1-510); conditions: protein: recombinant; tags: N-terminal GST; dsDNA, one strand shown
# How it was run: as §1
# [3] = biological target: HSF1 (Homo sapiens, UniProt Q00613 1-529); conditions: protein: recombinant; tags: N-terminal GST; chain copies: 3; dsDNA, one strand shown
# How it was run: as §1
# [4] = biological target: T2, SPIC (Homo sapiens, UniProt Q8N5J4 1-248); conditions: protein: recombinant; tags: N-terminal GST; dsDNA, one strand shown
# T2 sequence: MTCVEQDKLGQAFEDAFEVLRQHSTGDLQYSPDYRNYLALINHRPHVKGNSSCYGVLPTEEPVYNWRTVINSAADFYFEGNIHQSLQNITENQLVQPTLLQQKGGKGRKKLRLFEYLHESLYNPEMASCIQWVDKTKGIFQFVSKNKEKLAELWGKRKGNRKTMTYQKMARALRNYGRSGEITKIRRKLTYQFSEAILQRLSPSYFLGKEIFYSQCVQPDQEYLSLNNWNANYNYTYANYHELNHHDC
# How it was run: as §1
# [5] = biological target: ELF4 (Homo sapiens, UniProt Q99607 1-663); conditions: protein: recombinant; tags: N-terminal GST; dsDNA, one strand shown
# How it was run: as §1
# [6] = biological target: T3, ELK4 (Homo sapiens, UniProt P28324-2 1-405); conditions: protein: recombinant; tags: N-terminal GST; dsDNA, one strand shown
# T3 sequence: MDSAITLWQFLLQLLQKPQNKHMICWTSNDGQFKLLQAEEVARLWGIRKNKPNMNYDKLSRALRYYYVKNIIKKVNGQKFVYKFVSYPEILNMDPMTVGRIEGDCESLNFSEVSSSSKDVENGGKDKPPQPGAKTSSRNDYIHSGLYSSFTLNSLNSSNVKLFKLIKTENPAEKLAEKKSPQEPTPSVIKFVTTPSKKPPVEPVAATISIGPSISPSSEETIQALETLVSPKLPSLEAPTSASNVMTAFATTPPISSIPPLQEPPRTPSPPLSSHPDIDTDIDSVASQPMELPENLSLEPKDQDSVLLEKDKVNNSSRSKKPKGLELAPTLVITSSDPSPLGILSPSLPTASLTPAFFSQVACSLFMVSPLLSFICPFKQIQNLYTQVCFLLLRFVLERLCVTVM
# How it was run: as §1
# [7] = biological target: T4, ETV2 (Homo sapiens, UniProt O00321 1-342); conditions: protein: recombinant; tags: N-terminal GST; dsDNA, one strand shown
# T4 sequence: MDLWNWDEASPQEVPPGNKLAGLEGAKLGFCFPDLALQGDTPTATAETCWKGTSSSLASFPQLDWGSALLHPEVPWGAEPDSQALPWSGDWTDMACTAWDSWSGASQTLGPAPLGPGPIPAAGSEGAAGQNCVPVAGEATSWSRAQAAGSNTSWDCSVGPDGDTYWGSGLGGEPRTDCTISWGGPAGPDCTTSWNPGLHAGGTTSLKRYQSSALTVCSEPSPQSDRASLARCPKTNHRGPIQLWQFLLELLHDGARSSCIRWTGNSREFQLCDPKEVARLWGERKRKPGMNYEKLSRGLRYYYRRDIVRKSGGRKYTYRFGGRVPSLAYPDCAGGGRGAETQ
# How it was run: as §1
# [8] = biological target: T5, ELF3 (Homo sapiens, UniProt P78545 1-371); conditions: protein: recombinant; tags: N-terminal GST; dsDNA, one strand shown
# T5 sequence: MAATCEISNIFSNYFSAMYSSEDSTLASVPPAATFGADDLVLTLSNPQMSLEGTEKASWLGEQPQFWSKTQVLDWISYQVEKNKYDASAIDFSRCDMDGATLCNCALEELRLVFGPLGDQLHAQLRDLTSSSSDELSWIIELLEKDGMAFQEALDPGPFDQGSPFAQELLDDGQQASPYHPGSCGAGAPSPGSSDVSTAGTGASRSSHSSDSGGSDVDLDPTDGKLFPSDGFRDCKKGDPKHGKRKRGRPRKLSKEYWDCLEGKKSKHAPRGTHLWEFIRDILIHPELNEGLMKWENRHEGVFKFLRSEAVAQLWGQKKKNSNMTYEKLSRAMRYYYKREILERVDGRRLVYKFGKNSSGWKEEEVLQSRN
# How it was run: as §1
# [9] = biological target: CRX (Homo sapiens, UniProt O43186 1-299); conditions: protein: recombinant; tags: N-terminal GST; dsDNA, one strand shown
# How it was run: as §1
# [10] = biological target: ETV1 (Homo sapiens, UniProt P50549 1-477); conditions: protein: recombinant; tags: N-terminal GST; dsDNA, one strand shown
# How it was run: as §1
# [11] = biological target: T6, ERF (Homo sapiens, UniProt P50548 1-548); conditions: protein: recombinant; tags: N-terminal GST; dsDNA, one strand shown
# T6 sequence: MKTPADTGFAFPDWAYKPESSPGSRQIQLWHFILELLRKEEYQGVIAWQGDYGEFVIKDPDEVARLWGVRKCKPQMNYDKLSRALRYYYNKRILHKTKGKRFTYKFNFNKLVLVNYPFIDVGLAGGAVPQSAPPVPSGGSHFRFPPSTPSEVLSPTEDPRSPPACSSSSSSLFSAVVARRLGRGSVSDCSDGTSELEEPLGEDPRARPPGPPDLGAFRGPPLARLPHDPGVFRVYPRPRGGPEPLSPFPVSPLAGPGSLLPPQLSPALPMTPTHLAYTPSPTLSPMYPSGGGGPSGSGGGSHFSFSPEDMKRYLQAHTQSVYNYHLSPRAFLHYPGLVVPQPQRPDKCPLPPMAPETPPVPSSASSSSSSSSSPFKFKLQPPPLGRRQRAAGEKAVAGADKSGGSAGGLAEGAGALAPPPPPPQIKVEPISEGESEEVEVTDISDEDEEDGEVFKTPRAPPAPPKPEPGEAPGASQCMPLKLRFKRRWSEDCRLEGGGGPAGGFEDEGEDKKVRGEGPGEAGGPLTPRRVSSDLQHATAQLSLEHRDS
# How it was run: as §1
# [12] = biological target: T7, ETV3L (Homo sapiens, UniProt Q6ZN32 1-361); conditions: protein: recombinant; tags: N-terminal GST; dsDNA, one strand shown
# T7 sequence: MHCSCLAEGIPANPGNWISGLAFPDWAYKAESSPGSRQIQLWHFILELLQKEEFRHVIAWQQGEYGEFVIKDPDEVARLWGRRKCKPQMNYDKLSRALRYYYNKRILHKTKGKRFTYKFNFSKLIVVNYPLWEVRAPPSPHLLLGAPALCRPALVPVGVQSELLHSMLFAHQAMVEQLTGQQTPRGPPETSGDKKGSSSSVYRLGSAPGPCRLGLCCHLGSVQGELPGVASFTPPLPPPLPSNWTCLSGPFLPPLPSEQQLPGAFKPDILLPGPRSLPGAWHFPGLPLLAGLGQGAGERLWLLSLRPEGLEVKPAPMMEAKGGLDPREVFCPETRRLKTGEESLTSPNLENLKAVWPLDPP
# How it was run: as §1
# [13] = biological target: T8, ETS2 (Homo sapiens, UniProt P15036 1-469); conditions: protein: recombinant; tags: N-terminal GST; dsDNA, one strand shown
# T8 sequence: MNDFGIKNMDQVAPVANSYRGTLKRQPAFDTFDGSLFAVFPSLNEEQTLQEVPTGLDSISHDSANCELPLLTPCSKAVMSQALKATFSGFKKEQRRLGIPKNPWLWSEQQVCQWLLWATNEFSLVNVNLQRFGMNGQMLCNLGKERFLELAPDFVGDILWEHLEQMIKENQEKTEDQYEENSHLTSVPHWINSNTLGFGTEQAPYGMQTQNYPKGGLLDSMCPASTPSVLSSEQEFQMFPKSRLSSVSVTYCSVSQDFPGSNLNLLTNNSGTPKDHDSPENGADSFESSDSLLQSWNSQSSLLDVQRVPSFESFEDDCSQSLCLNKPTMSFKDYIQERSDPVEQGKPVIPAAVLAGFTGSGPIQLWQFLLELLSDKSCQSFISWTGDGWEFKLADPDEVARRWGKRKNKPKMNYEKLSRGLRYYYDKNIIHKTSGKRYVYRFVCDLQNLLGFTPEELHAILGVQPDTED
# How it was run: as §1
# [14] = biological target: T9, SPDEF (Homo sapiens, UniProt O95238 1-335); conditions: protein: recombinant; tags: N-terminal GST; dsDNA, one strand shown
# T9 sequence: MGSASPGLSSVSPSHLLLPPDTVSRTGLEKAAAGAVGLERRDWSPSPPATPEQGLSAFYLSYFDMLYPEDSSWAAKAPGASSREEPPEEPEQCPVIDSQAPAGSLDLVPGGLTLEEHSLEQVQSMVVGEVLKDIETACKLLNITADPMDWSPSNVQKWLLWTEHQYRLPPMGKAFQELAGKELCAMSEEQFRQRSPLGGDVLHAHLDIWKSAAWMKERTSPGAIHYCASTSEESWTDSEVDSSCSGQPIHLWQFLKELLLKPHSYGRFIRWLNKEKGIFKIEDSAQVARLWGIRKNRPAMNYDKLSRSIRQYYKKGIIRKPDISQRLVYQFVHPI
# How it was run: as §1
# [15] = biological target: T10, ETV7 (Homo sapiens, UniProt Q9Y603 1-341); conditions: protein: recombinant; tags: N-terminal GST; dsDNA, one strand shown
# T10 sequence: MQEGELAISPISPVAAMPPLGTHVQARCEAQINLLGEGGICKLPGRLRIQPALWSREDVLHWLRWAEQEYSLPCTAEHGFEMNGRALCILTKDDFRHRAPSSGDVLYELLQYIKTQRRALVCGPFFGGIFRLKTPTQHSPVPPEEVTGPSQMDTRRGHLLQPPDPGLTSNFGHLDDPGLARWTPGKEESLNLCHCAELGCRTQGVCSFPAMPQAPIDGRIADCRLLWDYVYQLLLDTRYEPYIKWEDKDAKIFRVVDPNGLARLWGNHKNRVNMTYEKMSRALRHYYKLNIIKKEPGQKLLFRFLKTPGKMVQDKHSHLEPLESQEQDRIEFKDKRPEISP
# How it was run: as §1
# [16] = biological target: T11, ELF5 (Homo sapiens, UniProt Q9UKW6-2 1-255); conditions: protein: recombinant; tags: N-terminal GST; dsDNA, one strand shown
# T11 sequence: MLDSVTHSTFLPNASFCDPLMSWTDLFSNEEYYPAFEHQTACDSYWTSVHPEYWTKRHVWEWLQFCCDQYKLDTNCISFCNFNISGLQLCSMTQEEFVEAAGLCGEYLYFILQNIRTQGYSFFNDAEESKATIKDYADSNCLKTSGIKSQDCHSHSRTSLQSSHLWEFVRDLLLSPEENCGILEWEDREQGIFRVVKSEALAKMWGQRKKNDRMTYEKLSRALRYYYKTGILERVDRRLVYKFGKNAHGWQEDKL
# How it was run: as §1
# [17] = biological target: T12, ETV3 (Homo sapiens, UniProt P41162-2 1-143); conditions: protein: recombinant; tags: N-terminal GST; dsDNA, one strand shown
# T12 sequence: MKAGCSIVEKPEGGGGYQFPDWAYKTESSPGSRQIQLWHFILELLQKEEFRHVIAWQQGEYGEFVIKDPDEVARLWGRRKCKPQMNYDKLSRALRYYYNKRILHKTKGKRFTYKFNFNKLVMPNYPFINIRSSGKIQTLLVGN
# How it was run: as §1
# [18] = biological target: ETV6 (Homo sapiens, UniProt P41212 1-452); conditions: protein: recombinant; tags: N-terminal GST; dsDNA, one strand shown
# How it was run: as §1
# Sequence of HSF1 (Q00613 whole entry): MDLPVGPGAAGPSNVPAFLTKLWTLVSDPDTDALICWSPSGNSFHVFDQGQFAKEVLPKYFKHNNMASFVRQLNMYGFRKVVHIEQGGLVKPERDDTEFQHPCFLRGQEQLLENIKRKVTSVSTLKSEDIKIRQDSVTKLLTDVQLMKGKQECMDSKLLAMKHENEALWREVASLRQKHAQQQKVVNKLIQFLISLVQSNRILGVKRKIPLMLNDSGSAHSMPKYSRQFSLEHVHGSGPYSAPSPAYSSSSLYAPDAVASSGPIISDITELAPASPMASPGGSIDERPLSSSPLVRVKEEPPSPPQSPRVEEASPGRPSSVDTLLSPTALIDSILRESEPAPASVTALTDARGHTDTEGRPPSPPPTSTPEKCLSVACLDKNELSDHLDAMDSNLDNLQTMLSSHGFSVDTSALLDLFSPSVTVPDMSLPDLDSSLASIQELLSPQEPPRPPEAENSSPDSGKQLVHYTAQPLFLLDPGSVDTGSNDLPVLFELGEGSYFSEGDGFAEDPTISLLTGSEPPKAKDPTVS
# Sequence of ELF4 (Q99607 whole entry): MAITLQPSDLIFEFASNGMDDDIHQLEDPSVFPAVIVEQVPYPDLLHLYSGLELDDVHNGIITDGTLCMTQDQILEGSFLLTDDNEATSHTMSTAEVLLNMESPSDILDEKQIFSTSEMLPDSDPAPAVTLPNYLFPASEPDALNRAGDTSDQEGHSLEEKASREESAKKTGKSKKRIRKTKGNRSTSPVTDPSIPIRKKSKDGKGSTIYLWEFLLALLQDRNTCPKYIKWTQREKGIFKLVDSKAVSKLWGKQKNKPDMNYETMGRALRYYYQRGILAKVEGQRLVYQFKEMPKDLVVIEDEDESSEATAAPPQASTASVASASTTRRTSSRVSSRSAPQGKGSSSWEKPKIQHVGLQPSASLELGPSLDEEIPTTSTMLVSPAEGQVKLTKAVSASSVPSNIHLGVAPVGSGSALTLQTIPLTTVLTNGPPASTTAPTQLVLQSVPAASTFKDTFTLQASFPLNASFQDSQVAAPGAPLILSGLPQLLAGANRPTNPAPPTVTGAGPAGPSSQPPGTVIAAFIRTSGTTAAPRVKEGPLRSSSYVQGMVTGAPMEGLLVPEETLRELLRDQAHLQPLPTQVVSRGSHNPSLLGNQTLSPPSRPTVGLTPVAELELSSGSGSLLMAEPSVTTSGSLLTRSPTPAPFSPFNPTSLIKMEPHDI
# Sequence of ETV5 (P41161 whole entry): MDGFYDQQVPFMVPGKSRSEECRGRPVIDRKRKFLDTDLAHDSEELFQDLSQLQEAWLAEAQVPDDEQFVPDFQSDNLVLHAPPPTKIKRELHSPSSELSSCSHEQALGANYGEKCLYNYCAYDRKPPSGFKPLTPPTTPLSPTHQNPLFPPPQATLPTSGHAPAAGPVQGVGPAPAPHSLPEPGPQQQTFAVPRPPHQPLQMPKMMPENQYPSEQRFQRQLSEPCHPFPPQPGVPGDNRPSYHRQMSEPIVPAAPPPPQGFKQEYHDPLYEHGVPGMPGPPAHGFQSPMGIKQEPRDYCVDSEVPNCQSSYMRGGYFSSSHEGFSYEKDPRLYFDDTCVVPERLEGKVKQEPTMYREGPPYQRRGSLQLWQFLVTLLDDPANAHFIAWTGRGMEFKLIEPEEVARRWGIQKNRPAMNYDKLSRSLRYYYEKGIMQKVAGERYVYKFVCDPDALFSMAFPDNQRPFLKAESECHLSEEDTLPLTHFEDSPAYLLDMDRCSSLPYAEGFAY
# Sequence of CRX (O43186 whole entry): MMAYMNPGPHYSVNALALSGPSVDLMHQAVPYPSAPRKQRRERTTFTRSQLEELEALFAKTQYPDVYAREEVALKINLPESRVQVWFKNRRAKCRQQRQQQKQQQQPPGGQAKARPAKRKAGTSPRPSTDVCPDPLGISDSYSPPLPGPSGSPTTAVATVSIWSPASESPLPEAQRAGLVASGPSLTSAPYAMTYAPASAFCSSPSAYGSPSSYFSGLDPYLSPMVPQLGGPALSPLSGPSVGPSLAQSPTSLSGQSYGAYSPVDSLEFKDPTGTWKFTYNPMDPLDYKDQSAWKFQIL
# Sequence of ETV6 (P41212 whole entry): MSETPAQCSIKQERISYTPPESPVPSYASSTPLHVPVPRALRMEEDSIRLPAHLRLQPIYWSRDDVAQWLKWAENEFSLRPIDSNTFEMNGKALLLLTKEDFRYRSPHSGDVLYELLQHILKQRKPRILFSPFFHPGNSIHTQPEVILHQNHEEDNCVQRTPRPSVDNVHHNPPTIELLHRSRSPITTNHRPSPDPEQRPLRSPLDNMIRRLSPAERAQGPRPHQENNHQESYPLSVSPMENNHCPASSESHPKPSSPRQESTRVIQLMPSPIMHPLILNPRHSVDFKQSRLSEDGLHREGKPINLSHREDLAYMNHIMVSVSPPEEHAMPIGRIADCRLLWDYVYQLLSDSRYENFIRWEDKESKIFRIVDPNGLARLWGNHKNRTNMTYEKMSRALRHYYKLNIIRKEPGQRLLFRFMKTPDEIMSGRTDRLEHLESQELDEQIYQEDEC
# Sequence of ETV1 (P50549 whole entry): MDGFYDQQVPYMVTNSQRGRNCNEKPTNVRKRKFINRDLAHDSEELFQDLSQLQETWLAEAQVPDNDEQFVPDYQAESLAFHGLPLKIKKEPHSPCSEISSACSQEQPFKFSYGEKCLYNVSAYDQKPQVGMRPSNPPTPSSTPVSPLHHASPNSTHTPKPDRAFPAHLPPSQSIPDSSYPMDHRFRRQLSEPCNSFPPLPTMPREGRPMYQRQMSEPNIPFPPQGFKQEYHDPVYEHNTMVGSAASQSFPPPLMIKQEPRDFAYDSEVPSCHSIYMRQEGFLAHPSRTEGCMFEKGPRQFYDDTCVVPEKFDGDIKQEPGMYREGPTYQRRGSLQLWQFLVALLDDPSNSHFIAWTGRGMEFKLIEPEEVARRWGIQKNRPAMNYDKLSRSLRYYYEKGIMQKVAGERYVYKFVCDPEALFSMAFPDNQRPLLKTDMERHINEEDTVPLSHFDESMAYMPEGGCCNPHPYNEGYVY
sequence,measurement,setting,value
TGAATT,binding signal,[1],"1.18 fold enrichment (6-mer frequency, TF over GST control)"
same,binding signal,[2],"1.15 fold enrichment (6-mer frequency, TF over GST control)"
same,binding signal,[3],"1.23 fold enrichment (6-mer frequency, TF over GST control)"
same,binding signal,[4],"1.34 fold enrichment (6-mer frequency, TF over GST control)"
same,binding signal,[5],"1.16 fold enrichment (6-mer frequency, TF over GST control)"
same,binding signal,[6],"1.01 fold enrichment (6-mer frequency, TF over GST control)"
same,binding signal,[7],"1.19 fold enrichment (6-mer frequency, TF over GST control)"
same,binding signal,[8],"1.12 fold enrichment (6-mer frequency, TF over GST control)"
same,binding signal,[9],"1.38 fold enrichment (6-mer frequency, TF over GST control)"
same,binding signal,[10],"1.23 fold enrichment (6-mer frequency, TF over GST control)"
same,binding signal,[11],"1.14 fold enrichment (6-mer frequency, TF over GST control)"
same,binding signal,[12],"1.17 fold enrichment (6-mer frequency, TF over GST control)"
same,binding signal,[13],"1.16 fold enrichment (6-mer frequency, TF over GST control)"
same,binding signal,[14],"1.11 fold enrichment (6-mer frequency, TF over GST control)"
same,binding signal,[15],"1.21 fold enrichment (6-mer frequency, TF over GST control)"
same,binding signal,[16],"1.13 fold enrichment (6-mer frequency, TF over GST control)"
same,binding signal,[17],"1.16 fold enrichment (6-mer frequency, TF over GST control)"
same,binding signal,[18],"1.03 fold enrichment (6-mer frequency, TF over GST control)"
